Only some compounds are listed: those with a hit (about 4% of all), similar ones and a draw of the others.
Rv3671c inh: Rv3671c serine protease inhibitors, primary screen, biochemical, fluorescence polarization, M. tuberculosis H37Rv; P9WHR9; inhibition, % at 5.96 µM; 320,000 compounds, 0.048% hits; in the data active = inhibition above about 38%;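 also: extracellular domain of Rv3671c used as enzyme; 0% = enzyme with DMSO and 100% = no enzyme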
Target sequence (P9WHR9 whole entry, looked up, the tested form may be a part): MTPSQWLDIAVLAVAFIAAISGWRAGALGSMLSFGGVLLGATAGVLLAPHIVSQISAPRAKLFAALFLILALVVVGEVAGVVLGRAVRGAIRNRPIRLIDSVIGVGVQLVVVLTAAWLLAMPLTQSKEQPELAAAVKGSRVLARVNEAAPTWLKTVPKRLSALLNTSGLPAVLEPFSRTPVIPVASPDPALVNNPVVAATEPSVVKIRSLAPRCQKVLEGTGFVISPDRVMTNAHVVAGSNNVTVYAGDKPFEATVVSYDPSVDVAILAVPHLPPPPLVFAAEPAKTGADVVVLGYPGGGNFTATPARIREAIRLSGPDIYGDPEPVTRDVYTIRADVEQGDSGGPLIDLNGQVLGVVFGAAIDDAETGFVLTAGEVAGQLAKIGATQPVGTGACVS
Mtb betalactam: beta-lactam sensitization of Mtb H37Rv, H37Rv; 330,000 compounds, 0.27% hits; M. tuberculosis H37Rv growth with meropenem, percent inhibition; inhibition, % at 25 µM; AID 434955, 2010; call rule not given here;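 also: growth measured after seven days incubation then overnight dye step; 0% = bacteria only wells and 100% = bacteria with antibiotic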
RecA intein inh: Mtb RecA intein splicing inhibitors, primary screen, biochemical, fluorescence, HTS | cell-free RecA intein splicing | inhibition, % (no concentration beside the values) | 290,000 compounds, 0.75% hits | AID 2221, 2009; in the data active = inhibition above about 30%;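 also: 0% = vehicle wells and 100% = reference inhibitor control wells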
Mtb FBA inh: Mtb FBA enzyme inhibitors, primary screen, biochemical, fluorescence, strain H37Rv | Fructose-bisphosphate aldolase (Mycobacterium tuberculosis (strain ATCC 25618 / H37Rv)), … | purified M. tuberculosis FBA, fluorescence read-out | inhibition, % at 1 µM | 360,000 compounds, 2.3% hits; in the data active = inhibition above about 27%;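 also: 0% = vehicle and 100% = reference inhibitor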
GDH-TPI inh: GDH-TPI coupling enzyme inhibitors, primary screen, artefact control for M. tuberculosis FBA inhibitor project, biochemical, absorbance, full deck; GDH-TPI coupled enzyme counterscreen, NADH absorbance; inhibition, % at 4.8 µM; 360,000 compounds, 1.2% hits; AID 588335, 2011; in the data active = inhibition above about 30%;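 also: 0% = DMSO wells and 100% = wells lacking the enzyme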
UGM FP inh: M. tuberculosis UGM enzyme inhibitors, primary screen, biochemical, fluorescence polarization, single point. 320,000 compounds, 0.06% hits. purified UGM, fluorescence polarization probe displacement. UDP-galactopyranose mutase (Mycobacterium tuberculosis (strain ATCC 25618 / H37Rv)), …. inhibition, % at 10 µM; in the data active = inhibition above about 10%, passing the limit was not always enough
Active calls of the source: *.

What do the screens show for `CCOc1cccc(/C=N/NC(=O)c2cccnc2)c1O`?
Rv3671c inh: 3; Mtb betalactam: 52; RecA intein inh: -2; Mtb FBA inh: -4; GDH-TPI inh: 31*; UGM FP inh: 0

How did CCCNC(=O)c1cc(S(=O)(=O)N2CCc3ccccc32)cn1C do in these assays?
Rv3671c inh: -5; Mtb betalactam: 5; RecA intein inh: -2; Mtb FBA inh: 3; GDH-TPI inh: 6; UGM FP inh: 2

How did Cc1cccc(C(C)C)c1NC(=O)c1cc2ccccc2o1 do in these assays?
Rv3671c inh: -4; Mtb betalactam: 27; RecA intein inh: 3; Mtb FBA inh: -1; GDH-TPI inh: 3; UGM FP inh: 0

What do the screens show for `Cc1cccc(NC(=S)N/N=C/c2cccc([N+](=O)[O-])c2)c1`?
Rv3671c inh: -12; Mtb betalactam: -2; RecA intein inh: 1; Mtb FBA inh: 2; GDH-TPI inh: 33*; UGM FP inh: 0

What do the screens show for `COc1ccc(-n2c(SCC(=O)Nc3nccs3)nc3sc4c(c3c2=O)CCN(C)C4)cc1`?
Rv3671c inh: -14; Mtb betalactam: 66; RecA intein inh: 16; Mtb FBA inh: 3; GDH-TPI inh: 32*; UGM FP inh: -1

What do the screens show for `CCCN(C(=O)COC(=O)Cn1c(=O)oc2ccccc21)c1c(N)n(Cc2ccccc2)c(=O)[nH]c1=O`?
Rv3671c inh: 1; Mtb betalactam: -1; RecA intein inh: 2; Mtb FBA inh: 0; GDH-TPI inh: 1; UGM FP inh: -1

What do the screens show for `N#Cc1nc(-c2cccc(Cl)c2)oc1NCc1cccnc1`?
Rv3671c inh: -7; Mtb betalactam: 67; RecA intein inh: 2; Mtb FBA inh: 141*; GDH-TPI inh: 13; UGM FP inh: 0

What do the screens show for `CC12CCC(CC1=O)C2(C)C` (stereo unspecified)?
Rv3671c inh: 4; Mtb betalactam: 0; Mtb FBA inh: 4; GDH-TPI inh: -2; UGM FP inh: -1

Results for COc1ccc(/C=C2\Oc3cc(OCC(=O)N4CC(O)C[C@H]4C(=O)O)ccc3C2=O)c(OC)c1OC (stereo partly specified) ?
Rv3671c inh: -2; Mtb betalactam: 1; RecA intein inh: 2; Mtb FBA inh: -1; GDH-TPI inh: 25; UGM FP inh: 4

What do the screens show for `COc1cccc(/C=C2\Oc3cc(OCC(=O)N4CCCCC4)ccc3C2=O)c1OC`?
Rv3671c inh: -16; Mtb betalactam: 1; RecA intein inh: -4; Mtb FBA inh: -1; GDH-TPI inh: 39*; UGM FP inh: 3

What do the screens show for `CC1=CC(c2ccccc2)n2nc(N3C(=O)c4ccccc4C3=O)nc2N1` (stereo unspecified)?
Rv3671c inh: 1; Mtb betalactam: 0; RecA intein inh: -2; Mtb FBA inh: 30*; GDH-TPI inh: 2; UGM FP inh: -5

How did Fc1ccc(NC(=S)Nc2cccnc2)c(F)c1F do in these assays?
Rv3671c inh: 4; Mtb betalactam: -2; RecA intein inh: -1; Mtb FBA inh: 4; GDH-TPI inh: -6

How did Cc1ccc(NCc2ccccc2O)cc1 do in these assays?
Rv3671c inh: 3; Mtb betalactam: 17; RecA intein inh: -2; Mtb FBA inh: 8; GDH-TPI inh: -4; UGM FP inh: -4

Results for CCN(CC)c1ccc(-c2nn3c(-c4n[nH]c5c4CCC5)nnc3s2)cc1 ?
Rv3671c inh: -2; Mtb betalactam: 85; RecA intein inh: -22; Mtb FBA inh: 40*; GDH-TPI inh: 24; UGM FP inh: 0

Results for Cc1cc(=O)oc2c3c(cc(OCC(=O)NC(C)C)c12)OC(C)(C)CC3 ?
Mtb betalactam: 4; RecA intein inh: 0; Mtb FBA inh: active; GDH-TPI inh: 15; UGM FP inh: 4

What do the screens show for `COc1ccccc1NC(=O)C(C)OC(=O)C1CCN(S(=O)(=O)c2ccc(C)c(C)c2)CC1` (stereo unspecified)?
Rv3671c inh: -2; Mtb betalactam: 2; RecA intein inh: -1; Mtb FBA inh: 3; GDH-TPI inh: 4; UGM FP inh: 3

Results for CCn1nc2cc(C(=O)NCc3cc(C(F)(F)F)cc(C(F)(F)F)c3)ccc2c1OC ?
Rv3671c inh: 3; Mtb betalactam: 4; RecA intein inh: 1; Mtb FBA inh: 39*; GDH-TPI inh: 1; UGM FP inh: 0

What do the screens show for `COc1ccc(CC(=O)N/N=C/C=C/c2ccc3c(c2)OCO3)cc1OC`?
Rv3671c inh: -8; Mtb betalactam: 60; RecA intein inh: -4; Mtb FBA inh: 1; GDH-TPI inh: 35*; UGM FP inh: -3

Results for CCCS(=O)(=O)c1c(S(=O)(=O)CCC)c2cc(-c3ccncc3)ccn2c1C(=O)OC ?
Rv3671c inh: 1; Mtb betalactam: 6; RecA intein inh: -29; Mtb FBA inh: active; GDH-TPI inh: 16; UGM FP inh: -1

Results for Cc1cc(F)cc(-c2cc(C(=O)NCc3ccco3)[nH]n2)c1 ?
Mtb FBA inh: -3; GDH-TPI inh: 4

Results for Cc1cc(C(C)C)n2c(nc3ccccc32)c1C#N ?
Rv3671c inh: 7; Mtb betalactam: 1; RecA intein inh: -19; UGM FP inh: 2

Results for O=C(O)/C=C/C(=O)Nc1ccc(OC(F)(F)Cl)cc1 ?
Rv3671c inh: 2; Mtb betalactam: -7; RecA intein inh: 7; Mtb FBA inh: -1; GDH-TPI inh: 3; UGM FP inh: -1

Results for Oc1ccc(/C=N\Nc2cc(N3CCOCC3)nc(N3CCOCC3)n2)c(O)c1 ?
Rv3671c inh: -15; Mtb betalactam: -5; RecA intein inh: -3; Mtb FBA inh: 0; GDH-TPI inh: 65*; UGM FP inh: 1

Results for CC(C)(C)OC(=O)COc1cc(OCC(=O)OC(C)(C)C)c2c(=O)cc(-c3ccccc3)oc2c1 ?
Rv3671c inh: -16; Mtb betalactam: 3; RecA intein inh: 7; Mtb FBA inh: 28*; GDH-TPI inh: 21; UGM FP inh: 0

Results for Cc1ccsc1C(=O)N/N=C/c1ccc2c(c1)OCO2 ?
Rv3671c inh: -6; Mtb betalactam: 1; RecA intein inh: -2; Mtb FBA inh: -2; GDH-TPI inh: 36*; UGM FP inh: 0

Results for CC(=O)Oc1ccccc1/C=C/c1ccc2ccccc2[n+]1C ?
Rv3671c inh: 2; Mtb betalactam: 7; RecA intein inh: -1; Mtb FBA inh: 2; GDH-TPI inh: 31*; UGM FP inh: 0

What do the screens show for `CC(=O)C1=C(O)C(=O)N(c2ccc(O)cc2)C1c1ccc(F)cc1` (stereo unspecified)?
Rv3671c inh: 1; Mtb betalactam: -4; RecA intein inh: 4; Mtb FBA inh: 0; GDH-TPI inh: 11; UGM FP inh: 0

Screens (PubChem BioAssay)
